Test results published in PubChem BioAssay (Tox21).
Records with an inconclusive call do not appear. The source made the active and inactive calls. Unless noted, the call rests on the fitted dose curve.

How the values were obtained:
[1] = qHTS assay to identify small molecule agonists of the vitamin D receptor (VDR) signaling pathway - cell viability counter screen (AID 743224; active means well fitted curve in the direction sought with a large enough effect in the repeat runs; an effect the other way counts as inactive or inconclusive; further: series mostly up to about 63 µM; nearly all actives have a fitted effect of over 50% in size)
In short: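 Plated VDR-bla cells (4 h, 37C) received compound, incubated 16 h, then LiveBLAzer substrate 2 h RT; CellTiter-Glo added afterwards, luminescence read at 30 min.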

[2] = qHTS assay to identify small molecule antagonists of the vitamin D receptor (VDR) signaling pathway - cell viability counter screen (AID 743225; active means well fitted curve in the direction sought with a large enough effect in the repeat runs; an effect the other way counts as inactive or inconclusive; further: nearly all actives have a fitted effect of over 50% in size)
In short: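 VDR-UAS-bla HEK 293T cells were plated and incubated 4 h at 37C, then dosed with compound plus 3 nM (final) 1-alpha,25-dihydroxyvitamin D3 for 16 h. After the 2 h beta-lactamase read, viability in the same wells was read as CellTiter-Glo luminescence after 30 min at room temperature.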

[3] = qHTS assay to identify small molecule agonists of the NFkB signaling pathway (AID 1159509; active means well fitted curve in the direction sought with a large enough effect in the signal ratio in the repeat runs, not every such curve was filed as active; the % refers to the signal ratio; further: series mostly up to about 61 µM)
In short: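 ME-180 NFkB-bla, 2,000 cells/well, overnight plating; cpd pinned in DMSO, 5 h 37 C; B/G FRET substrate 1.5 h RT; ex 405, em 460/530 nm.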

[4] = qHTS assay to identify small molecule agonists of the NFkB signaling pathway - cell viability counter screen (AID 1159515); further: series mostly up to about 61 µM; nearly all actives have a fitted effect of over 55% in size
In short: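 Using the same wells as the NFkB reporter read, ME-180 NFkB-bla cells given compounds for 5 hr were assessed for viability via CellTiter-Glo, with luminescence taken after a 30 min room-temperature incubation.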

[5] = qHTS assay to identify small molecule agonists of the endoplasmic reticulum stress response signaling pathway (AID 1159516; active means well fitted activation curve with a large enough effect in the signal ratio in the repeat runs, not every such curve was filed as active; the % refers to the signal ratio)
In short: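 An ESRE-bla HeLa cell assay: compounds were pin-transferred from DMSO onto overnight-plated cells and left 5 hr at 37 C. Substrate was then loaded for 2 hr at room temperature before reading fluorescence at 460 nm and 530 nm.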

[6] = qHTS assay to identify small molecule agonists of the endoplasmic reticulum stress response signaling pathway - cell viability counter screen (AID 1159517);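 further: HeLa cells carrying an ER stress response element beta-lactamase reporter; series mostly up to about 61 µM; nearly all actives have a fitted effect of over 50% in size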
In short: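 CellTiter-Glo was added to wells already read for beta-lactamase FRET, and luminescence was recorded 30 min later. Cells: ESRE-bla HeLa, 1,500 per well, compound exposure 5 hr at 37 C.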

[7] = qHTS assay to identify small molecule antagonists of the retinoid-related orphan receptor gamma (ROR-gamma) signaling pathway - cell viability counter screen (AID 1159520; active means well fitted curve in the direction sought with a large enough effect in the repeat runs; an effect the other way counts as inactive or inconclusive; further: nearly all actives have a fitted effect of over 50% in size)
In short: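 Tet-on ROR gamma CHO cells (1,000/well) were plated 4 hr, given compounds in DMSO for 2 hr at 37 C, then induced with 1 uM final doxycycline for 16 hr. Viability was read as ATP by CellTiter-Glo luminescence after 30 min.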

[8] = target: Nuclear receptor ROR-gamma (Homo sapiens) (UniProt P51449); experiment: qHTS assay to identify small molecule antagonists of the retinoid-related orphan receptor gamma (ROR-gamma) signaling pathway (AID 1159521; active means well fitted curve in the direction sought with a large enough effect in the repeat runs; an effect the other way counts as inactive or inconclusive)
In short: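 Tet-on ROR-gamma CHO cells with ROR response element-luciferase reporter; compounds added 2 hr before 1 uM doxycycline induction, then 16 hr at 37 C. Antagonism scored as decreased ONE-Glo luminescence.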

[9] = qHTS assay to identify small molecule agonists of the AP-1 signaling pathway - cell viability counter screen (AID 1159525); further: nearly all actives have a fitted effect of over 55% in size
In short: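 ME-180 AP-1-bla, 2500 cells/well, Opti-MEM + 0.5% dialyzed FBS; overnight 37 °C; cpd 15-pt titration, 5 h 37 °C; CellTiter-Glo 30 min RT; luminescence read; normalised to TOAB and DMSO controls.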

[10] = qHTS assay to identify small molecule agonists of the AP-1 signaling pathway (AID 1159526)

Measured: Potency

Cc1ccc(S(=O)(=O)NC(=O)NC2CCCC2)cc1
inactive: [1] | [2] | [3] | [4] | [5] | [6] | [7] | [8] | [9]

O=C(OCCCCCOC(=O)c1ccccc1)c1ccccc1
inactive: [2] | [3] | [4] | [5] | [6] | [8] | [9] | [10]

O=C(c1ccco1)N1CCNCC1
inactive: [2] | [3] | [4] | [5] | [6] | [7] | [8] | [9]

Cc1cc(SC2=C(O)C[C@@](CCc3ccc(N)cc3)(C(C)C)OC2=O)c(C(C)(C)C)cc1CO
inactive: [1] | [2] | [3] | [4] | [5] | [6] | [8] | [9] | [10]

C[C@H](N)C(=O)N[C@@H](C)C(=O)NC1[C@H]2CN(c3nc4c(cc3F)c(=O)c(C(=O)O)cn4-c3ccc(F)cc3F)C[C@@H]12 (stereo not given in full)
inactive: [2] | [3] | [4] | [5] | [6] | [8] | [9] | [10]

O=Cc1ccc([N+](=O)[O-])cc1
inactive: [2] | [3] | [4] | [5] | [6] | [7] | [8] | [9]

Clc1ccccc1-c1nc(-c2ccncc2)no1
inactive: [1] | [2] | [3] | [4] | [5] | [6] | [8] | [9] | [10]

N#CCCCC(C#N)CCC#N (stereo not given)
inactive: [1] | [2] | [3] | [4] | [5] | [6] | [8] | [9] | [10]

CCCC1CCOC(C)S1 (stereo not given)
inactive: [1] | [2] | [3] | [4] | [5] | [6] | [8] | [9] | [10]

O=C(O)c1ccc2cc(O)ccc2c1
inactive: [1] | [2] | [3] | [4] | [5] | [6] | [8] | [9] | [10]

O=C(O)CCc1nc2ccccc2[nH]1
inactive: [1] | [2] | [3] | [4] | [5] | [6] | [8] | [9] | [10]

CCCCCCCCCCCCCCCCN
inactive: [1] | [2] | [3] | [4] | [5] | [6] | [7] | [8] | [9]

Cc1ccc(Cl)c(OCC(O)CNC(C)(C)C)c1 (stereo not given)
inactive: [2] | [3] | [4] | [5] | [6] | [7] | [8] | [9]

CCC[Si](OC)(OC)OC
inactive: [3] | [4] | [5] | [6] | [8] | [9] | [10]

CC(=O)Nc1cccc(N)c1
inactive: [3] | [4] | [5] | [6] | [8] | [9] | [10]

CCc1c(C)[nH]c2c1C(=O)C(CN1CCOCC1)CC2 (stereo not given)
inactive: [1] | [2] | [3] | [4] | [5] | [6] | [7] | [8] | [9]

O=[N+]([O-])c1ccccc1CCO
inactive: [1] | [2] | [3] | [4] | [5] | [6] | [8] | [9] | [10]

C/C(=C(\CCO)SS/C(CCO)=C(\C)N(C=O)Cc1cnc(C)nc1N)N(C=O)Cc1cnc(C)nc1N
inactive: [2] | [3] | [4] | [5] | [6] | [7] | [8] | [9] | [10]

C=C[Si]1(C)O[Si](C)(C=C)O[Si](C)(C=C)O[Si](C)(C=C)O1 (stereo not given)
inactive: [2] | [3] | [4] | [5] | [6] | [7] | [8] | [9] | [10]

C/C(=C\C(C)CC(C)CC(C)C)C1CC(=O)OC1=O (stereo not given)
inactive: [1] | [2] | [3] | [4] | [5] | [6] | [8] | [9] | [10]

c1ccc(CCNc2nc(-c3ccccc3)cs2)cc1
inactive: [1] | [2] | [3] | [4] | [5] | [6] | [7] | [8] | [9]

Cc1ccc(NC(=O)c2ccc(CN3CCN(C)CC3)cc2)cc1Nc1nccc(-c2cccnc2)n1
inactive: [3] | [4] | [5] | [6] | [8] | [9] | [10]

O=C(Nc1ccccc1)c1cc([N+](=O)[O-])ccc1Cl
inactive: [1] | [2] | [3] | [4] | [5] | [6] | [8] | [9] | [10]

CCC(C)CCCC(C)(C)O (stereo not given)
inactive: [1] | [2] | [3] | [4] | [5] | [6] | [8] | [9] | [10]

CCc1cnc(C(=O)O)c(C(=O)O)c1
inactive: [1] | [2] | [3] | [4] | [5] | [6] | [8] | [9] | [10]

O=c1[nH]nc(-c2ccc([N+](=O)[O-])o2)o1
inactive: [1] | [2] | [3] | [4] | [5] | [6] | [8] | [9] | [10]

COc1ccc(C(=O)c2ccc(C)cc2)c(O)c1
inactive: [2] | [3] | [4] | [5] | [6] | [7] | [8] | [9] | [10]

CCCCCCCCCCCCCCCCC(=O)O
inactive: [2] | [3] | [4] | [5] | [6] | [7] | [8] | [9]

Clc1cccc(C(c2ccc3nc[nH]c3c2)n2ccnc2)c1 (stereo not given)
inactive: [2] | [3] | [4] | [5] | [6] | [8] | [9] | [10]

O=C(OC1C[C@H]2CC[C@@H](C1)[N+]21CCCC1)C(O)(c1ccccc1)c1ccccc1 (stereo not given in full)
inactive: [1] | [2] | [3] | [4] | [5] | [6] | [7] | [8] | [9]

O=C(O)CNc1ccccc1
inactive: [1] | [2] | [3] | [4] | [5] | [6] | [8] | [9] | [10]

CCCC(=O)OCCC(C)C
inactive: [2] | [3] | [4] | [5] | [6] | [7] | [8] | [9] | [10]

CC1(C)[C@@H]2CC[C@]3(C2)[C@@H]1C(=O)CCC3(C)C
inactive: [1] | [2] | [3] | [4] | [5] | [6] | [7] | [8] | [9]

CS(C)=O
inactive: [2] | [3] | [4] | [5] | [6] | [7] | [8] | [9] | [10]

COc1ccc(CN(CCN(C)C)c2ncccn2)cc1
inactive: [1] | [3] | [4] | [5] | [6] | [7] | [8] | [9]

COC(=O)c1cc(Cl)ccc1[N+](=O)[O-]
inactive: [2] | [3] | [4] | [5] | [6] | [7] | [8] | [9] | [10]

Cc1ccccc1CCO
inactive: [1] | [2] | [3] | [4] | [6] | [7] | [8] | [9] | [10]

C1=COCCC1
inactive: [1] | [2] | [3] | [4] | [6] | [7] | [8] | [9] | [10]

CC(C)(O)C(=O)O
inactive: [1] | [3] | [4] | [6] | [7] | [8] | [9] | [10]

CCCCCC1CCC(=O)O1 (stereo not given)
inactive: [1] | [4] | [5] | [6] | [7] | [8] | [9] | [10]

CCCCCCOC(=O)c1ccccc1
inactive: [3] | [4] | [6] | [8] | [9] | [10]

O=C(O)COCC(=O)O
inactive: [1] | [3] | [4] | [6] | [7] | [8] | [9] | [10]

CC1(C)CC(O)CC(C)(C)N1[O]
inactive: [1] | [2] | [3] | [4] | [6] | [7] | [8] | [9] | [10]

CO[C@@H]1[C@@H](O[C@@H]2O[C@H](C)[C@@H](O[C@H]3C[C@@](C)(O)[C@@H](O)[C@H](C)O3)[C@H](N(C)C)[C@H]2O)[C@@H](CC=O)C[C@@H](C)[C@@H](O[C@@H]2CC[C@H](N(C)C)[C@@H](C)O2)/C=C/C=C/C[C@@H](C)OC(=O)C[C@H]1OC(C)=O
inactive: [1] | [2] | [3] | [4] | [6] | [8] | [9] | [10]

Cc1cc(C)n(CO)n1
inactive: [1] | [2] | [3] | [4] | [6] | [7] | [8] | [9] | [10]

Cc1c(-c2cccnc2)c2ccccc2n1CCCCC(=O)O
inactive: [2] | [3] | [4] | [6] | [7] | [8] | [9] | [10]

S=c1[nH][nH]c(=S)s1
inactive: [1] | [2] | [3] | [4] | [6] | [8] | [9] | [10]

O=C(NC1CCN(CCc2c[nH]c3ccccc23)CC1)c1ccccc1
inactive: [2] | [3] | [4] | [6] | [7] | [8] | [9]

O=[N+]([O-])c1ccc(Cl)cc1Cl
inactive: [1] | [2] | [3] | [4] | [6] | [7] | [8] | [9] | [10]

CC(=O)Nc1ccccc1O
inactive: [1] | [2] | [3] | [4] | [6] | [7] | [8] | [9] | [10]
